From the supplement of paper PMC6555819

Tests used:
Test in all cases: PBM binding z-score (relative to random genomic background probes); higher = stronger binding; sequences stand for … in GC…GCGATTGACAGCGTAGAATGAAGG
[1] = test system: FXR:RXRa (NR concentration 270 nM, RXRa partner concentration 90 nM)
Summary of the method: (§1)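 For binding z-scores, the reference was random background probes on custom Agilent 4×180K protein-binding microarrays. These arrays were incubated 1 h with ligand-free nuclear receptor dimers in PBS pH 7.4, 2% milk, 0.02% Triton X-100, 1 mM DTT, 0.2 mg/mL BSA and 0.4 mg/ml salmon testes DNA. Fluorescence was scanned after antibody detection of each partner (one per run) and regression-normalized.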

[2] = test system: LXRa:RXRa (NR concentration 270 nM, RXRa partner concentration 90 nM)
Summary of the method: as §1

[3] = test system: LXRa homodimer (NR concentration 270 nM)
Summary of the method: as §1

[4] = test system: LXRb:RXRa (NR concentration 270 nM, RXRa partner concentration 90 nM)
Summary of the method: as §1

[5] = test system: LXRb homodimer (NR concentration 270 nM)
Summary of the method: as §1

[6] = test system: PPARa:RXRa (NR concentration 270 nM, RXRa partner concentration 90 nM)
Summary of the method: as §1

[7] = test system: PPARg:RXRa (NR concentration 180 nM, RXRa partner concentration 90 nM)
Summary of the method: as §1

[8] = test system: PPARg:RXRa 270nM:90nM, anti-RXR (NR concentration 270 nM, RXRa partner concentration 90 nM)
Summary of the method: as §1

[9] = test system: PPARg:RXRa 30nM:10nM, anti-RXR (NR concentration 30 nM, RXRa partner concentration 10 nM)
Summary of the method: as §1

[10] = test system: PPARg:RXRa 90nM:30nM, anti-RXR (NR concentration 90 nM, RXRa partner concentration 30 nM)
Summary of the method: as §1

[11] = test system: PPARg:RXRa DBDmut IVT, anti-RXR (DBD mutation: RXRa K156A/R161A, NR concentration 270 nM, RXRa partner concentration 90 nM)
Summary of the method: as §1

[12] = test system: PPARg:RXRa IVT, anti-PPARg (NR concentration 270 nM, RXRa partner concentration 90 nM)
Summary of the method: as §1

[13] = test system: PPARg DBDmut:RXRa IVT, anti-PPARg (DBD mutation: PPARg1 K132A/R137A, NR concentration 270 nM, RXRa partner concentration 90 nM)
Summary of the method: as §1

[14] = test system: PPARg DBDmut IVT, anti-PPARg (DBD mutation: PPARg1 K132A/R137A, NR concentration 270 nM)
Summary of the method: as §1

[15] = test system: PPARg homodimer (NR concentration 180 nM)
Summary of the method: as §1

[16] = test system: PXR:RXRa (NR concentration 270 nM, RXRa partner concentration 90 nM)
Summary of the method: as §1

[17] = test system: PXR homodimer (NR concentration 270 nM)
Summary of the method: as §1

[18] = test system: RARa:RXR (NR concentration 270 nM, RXRa partner concentration 90 nM)
Summary of the method: as §1

[19] = test system: RARa homodimer (NR concentration 270 nM)
Summary of the method: as §1

[20] = test system: RARb:RXRa (NR concentration 270 nM, RXRa partner concentration 90 nM)
Summary of the method: as §1

Sequence | PBM binding z-score [1] | PBM binding z-score [2] | PBM binding z-score [3] | PBM binding z-score [4] | PBM binding z-score [5] | PBM binding z-score [6] | PBM binding z-score [7] | PBM binding z-score [8] | PBM binding z-score [9] | PBM binding z-score [10] | PBM binding z-score [11] | PBM binding z-score [12] | PBM binding z-score [13] | PBM binding z-score [14] | PBM binding z-score [15] | PBM binding z-score [16] | PBM binding z-score [17] | PBM binding z-score [18] | PBM binding z-score [19] | PBM binding z-score [20]
GCTCGGAGGACAAGGTCCGAGCTTTGTCCGTAGA | -0.694 | -0.575 | -1.02 | -1.07 | -1.61 | -0.595 | -1.19 | -0.67 | -1.34 | -1.09 | -0.364 | -0.655 | -1.03 | -1.31 | -1.07 | -0.519 | -1.19 | -0.414 | -1.77 | 0.839
GCTGCGAGGTCAGGTTGGTCAGCTAACGGGTACG | 5.45 | 3.46 | 0.305 | 2.93 | 0.482 | 4.38 | 2.49 | 2.99 | 0.517 | 1.75 | 1.82 | 2.38 | -0.42 | -0.641 | 2.28 | 3.29 | 0.452 | 3.39 | 0.367 | 4.51
ATATCTAGGTTATCGGGTCATTCAGTTTGCGCAT | 3.27 | 3.47 | 2.2 | 3.33 | 1.83 | 4.98 | 6.91 | 6.17 | 4.2 | 6.24 | 7.52 | 7.5 | 1.81 | 3.17 | 3.91 | 3.94 | 8.08 | 3.87 | 2.26 | 2.89
ATCTCTAGGTAAAGATAGTTCAGTTAATGCAAAT | 0.733 | 4.33 | 1.07 | 1.39 | 0.619 | 0.689 | 0.743 | 0.482 | 0.448 | 0.659 | 2.3 | 1.96 | 0.842 | 0.769 | 1.02 | 1.26 | 0.841 | 0.925 | 1.28 | 0.672
AGGACGAGGGCACGCTGAGTTGATAGCAGAGTAG | 0.954 | 0.423 | -0.584 | 0.138 | -1.02 | 1.45 | 1.2 | 0.43 | -0.0581 | 0.384 | 2.52 | 2.08 | -0.0685 | -0.533 | 0.511 | 1.31 | 0.265 | 0.618 | -0.58 | 2.68
TCTGATAGGTCAACGATGGTCAGCTAATCTGCTA | 5.29 | 4.83 | 0.975 | 3.31 | 0.737 | 4.76 | 3.47 | 4.48 | 3.79 | 4.21 | 3.63 | 3.48 | 0.759 | 0.735 | 2.17 | 3.01 | -0.308 | 3.7 | 1.12 | 4.44
TTACCAAGGTGCAAGGTCGTTGATGCACGCCTTG | 0.786 | 1.16 | 0.129 | 0.668 | -0.474 | 2.06 | 2.28 | 3.87 | 1.91 | 3.42 | -0.0401 | 1.05 | -0.472 | -0.179 | 0.87 | 1.16 | 0.648 | 1.13 | -0.653 | 1.22
CAAACTAGATCAAGAGGTCAAAGTCCGCTTCCCG | 4.72 | 5.55 | 6.71 | 5.21 | 1.87 | 5.77 | 4.08 | 4.85 | 2.67 | 4.71 | 2.78 | 3.67 | 0.521 | 0.139 | 2.25 | 5.07 | 1.99 | 5.22 | 1.44 | 4.06
ATCTCTTGGTAAAGATAGTTCAGTGAATGCAAAT | 0.445 | 0.78 | 0.577 | 0.693 | 0.423 | 0.553 | 0.212 | 0.257 | 0.185 | 0.285 | -0.0767 | 0.448 | 0.845 | 1.88 | 0.879 | 0.78 | 0.85 | 0.962 | 0.477 | 0.724
GAAGACAGGTGAAACGCAGGTAACTCAGGGTGGC | 0.0149 | 0.318 | -0.652 | -0.0898 | -0.743 | 1.14 | 0.681 | 0.383 | -0.249 | -0.0724 | 0.674 | 1.15 | 0.0757 | -0.907 | -0.0582 | -0.0972 | -0.579 | 0.542 | -0.418 | 0.745
ATATGTAGGATAAGGGTCATTCAGGTTGGTTCGC | 3.71 | 4.09 | 2.42 | 3.73 | 1.19 | 5.39 | 9.65 | 8.92 | 10.3 | 10 | 4.06 | 5.32 | 1.23 | 0.978 | 3.23 | 4.9 | 2.87 | 4.72 | 2.11 | 3.18
TCTGCTAGGTCAGTTGGTCAGCTGACGAGCTGCC | 0.985 | 0.585 | -0.512 | 0.147 | 0.278 | 1.34 | 0.32 | 1.68 | 1.08 | 0.992 | 2.95 | 3.18 | 1.59 | 1.47 | 0.336 | 0.0252 | -1.5 | 0.0768 | -1.43 | 3.42
CGTCAAAGTTCAACTTAGGTAACGTAAAGCACGC | 7.46 | 6.58 | 4.88 | 4.63 | 2.58 | 5.35 | 5.28 | 5.78 | 2.4 | 4.66 | -0.00853 | 2.1 | 0.537 | 0.683 | 4.03 | 5.5 | 4.07 | 4.61 | 2.1 | 5.38
CCTGCTAGGTCAGTGGTCAGCTAAAGCAGCTCGC | 0.953 | 0.472 | -0.482 | 0.299 | -0.638 | 1.39 | 1.53 | 2.58 | 0.178 | 1.59 | 3.16 | 2.76 | -1.08 | -1.65 | 0.944 | -0.0429 | -0.667 | 0.509 | -0.82 | 3.42
TATACAGGGTCAAAGGACAGAGTACGAATGTCGA | 7.39 | 6.09 | 2.79 | 4.85 | 2.96 | 6.24 | 7.83 | 6.55 | 4.83 | 5.84 | 2.27 | 4.9 | 3.23 | 2.81 | 2.18 | 3.68 | 1.01 | 4.56 | 1.66 | 4.55
